Results on 41 compounds are retold here after PubChem BioAssay AID493036 (Sanford-Burnham Center for Chemical Genomics, 2011).

The nature of test [1]: agonists of human NTR1, primary screen, imaging, U2OS cells, beta-arrestin-GFP, high content (AID 493036).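 For activation: 0% = DMSO without peptide and 100% = 100 nM NTR1 peptide.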 The settings on record: NTR1-U2OS beta-arrestin-GFP spot imaging, agonist mode; measured here: cell count, cytotoxicity flag; at 20 µM.
In test [2] the target is Neurotensin receptor type 1 (Homo sapiens) (UniProt P30989). Described as above. The settings on record: NTR1-U2OS beta-arrestin-GFP spot imaging, agonist mode; at 20 µM; stronger effect = higher value.

Screen size: about 330,000 compounds; about 560 (0.17%) were called active.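 Rule for the calls: active = activation at or above 40% of the spot to cytoplasm intensity ratio, with at least 20 cells analyzed; inconclusive = wells under 20 cells, flagged as cytotoxic or low count; inactive = the rest.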 What follows is part of a selection rich in actives, with near analogues and random picks from the rest.

Neurotensin receptor type 1 (Homo sapiens), sequence (P30989 whole entry, looked up): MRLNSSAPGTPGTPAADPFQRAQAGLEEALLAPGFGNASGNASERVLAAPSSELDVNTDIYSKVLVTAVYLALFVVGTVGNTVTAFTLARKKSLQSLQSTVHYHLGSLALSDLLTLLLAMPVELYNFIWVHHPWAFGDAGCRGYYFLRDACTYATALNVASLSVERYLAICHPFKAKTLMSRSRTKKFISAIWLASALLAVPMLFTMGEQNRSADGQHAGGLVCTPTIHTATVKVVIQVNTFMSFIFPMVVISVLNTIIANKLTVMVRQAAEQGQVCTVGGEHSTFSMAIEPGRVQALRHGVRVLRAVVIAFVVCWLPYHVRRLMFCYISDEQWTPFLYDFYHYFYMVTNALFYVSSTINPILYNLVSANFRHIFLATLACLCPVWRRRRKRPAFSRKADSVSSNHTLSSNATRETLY

`COc1ccc(C2=NN(c3ccccc3)C(c3cccs3)C2)cc1` (configuration not stated) showed a cell count in test [1] of 44 cells. Further, in test [2], the activation is 1.2% (inactive).

For the compound `CCC(C)Sc1nc2c(c(=O)[nH]c(=O)n2C)n1CC(O)COc1cccc2ccccc12` (configuration not stated), the cell count in test [1] was 51 cells. Moreover, the activation in test [2] was 4.1% (inactive).

In test [1], `CCCCCCCCCCCCN1C(=O)CSC1c1cccnc1` (configuration not stated) had a cell count of 45 cells. In addition, the activation in test [2] is 11.6% (inactive).

`CCn1c(Cc2cccs2)nnc1SCC(=O)c1ccc(C)cc1` yielded a cell count in test [1] of 56 cells. Also, the activation in test [2] was 0.5% (inactive).

In test [1], `CC(C)(C)c1nnc(N/N=C/c2ccc(O)cc2)n(N)c1=O` returned a cell count of 60 cells. Moreover, the activation in test [2] is 1.1% (inactive).

With `O=C(Oc1ccccc1C(=S)N1CCCCC1)c1cc([N+](=O)[O-])cc([N+](=O)[O-])c1`, in test [1], the cell count came to 41 cells. In addition, the activation in test [2] was 0.8% (inactive).

As for `CCOC(=O)CSC1=C(C#N)C(c2ccco2)C(C(=O)OCc2ccccc2)=C(C)N1` (configuration not stated), the cell count in test [1] was determined as 51 cells. Further, in test [2], the activation is 41.1% (active).

In test [1], `CC(Sc1nn(-c2ccc(Cl)cc2)c(=S)s1)C(=O)NCC1CCCO1` (configuration not stated) showed a cell count of 67 cells. In addition, the activation in test [2] is -1% (inactive).

In test [1], `Oc1ccccc1C1=NN(c2ccccc2)C(c2ccccc2)C1` (configuration not stated) showed a cell count of 102 cells. The activation in test [2] is 48.9% (active).

`CCN(CCNC(=O)C1=C(C)C(=O)OC12CCC(C)CC2)c1ccccc1` (configuration not stated) gave a cell count in test [1] of 64 cells. For the same compound, the activation in test [2] was 3.9% (inactive).

As for `COCc1cc(=O)[nH]c(-c2ccc(C(F)(F)F)cc2)n1`, the cell count in test [1] came out at 62 cells. Also, the activation in test [2] was -0.3% (inactive).

Turning to `CCOC(=O)c1cnc2c(c(C)nn2CC)c1Cl`, in test [1], the cell count was 47 cells. Further, the activation in test [2] was 2.2% (inactive).

Turning to `COc1ccc(OC)c(NC(=O)c2cnn(-c3ccccc3Cl)c2NC(=O)c2ccco2)c1`, the cell count in test [1] came out at 62 cells. Further, the activation in test [2] was 4.9% (inactive).

In the case of `CCOc1ccc(NC(=O)N2CC=C(n3c(=O)[nH]c4ccccc43)CC2)cc1`, the cell count in test [1] was determined as 42 cells. Moreover, the activation in test [2] is 0.4% (inactive).

Consider `CCN(CC)S(=O)(=O)c1ccc(Cl)c(C(=O)NC(C)C(c2cccs2)N2CCCC2)c1` (configuration not stated), for which, in test [1], the cell count turned out to be 57 cells. Further, the activation in test [2] was 0.4% (inactive).

In turn, `O=[N+]([O-])/C=C/c1ccc2c(ccn2Cc2ccccc2)c1` yielded a cell count in test [1] of 87 cells. Further, the activation in test [2] was 87.3% (active).

In test [1], `O=C(CCNS(=O)(=O)c1cccs1)N1CCN(c2ccc(F)cc2)CC1` came in with a cell count of 42 cells. The activation in test [2] was -0.5% (inactive).

In turn, `CCOCCCNC(=S)Nc1ccc2nc(N3CCN(CC)CC3)cc(C)c2c1` had a cell count in test [1] of 73 cells. Further, the activation in test [2] is -2% (inactive).

`Fc1ccccc1CNC(=S)Nc1ccc(Cl)cc1` showed a cell count in test [1] of 48 cells. The activation in test [2] was 2.3% (inactive).

In turn, `CCOc1ccc(N(CC(=O)Nc2ccccc2F)S(=O)(=O)c2c(C)[nH]c(=O)[nH]c2=O)cc1` returned a cell count in test [1] of 61 cells. Further, in test [2], the activation was -0.8% (inactive).

In test [1], `O=C(OCC(=O)N1CCCC1=O)c1cc(S(=O)(=O)N2CCOCC2)ccc1Cl` yielded a cell count of 45 cells. Further, the activation in test [2] was -0.7% (inactive).

In test [1], `CCCC(=O)Nc1ncnc2c1ncn2[C@@H]1O[C@@H]2OP(=O)(O)OC[C@H]2[C@H]1OC(=O)CCC` gave a cell count of 60 cells. Also, the activation in test [2] is 1.1% (inactive).

`COc1ccc(C2CC(=O)C=C(NCC3CCCO3)C2)cc1` (configuration not stated) registered a cell count in test [1] of 92 cells. Moreover, the activation in test [2] was -3.9% (inactive).

The compound `CC(C)Cn1c(CCC(=O)O)ccc1-c1cccs1` showed a cell count in test [1] of 50 cells. Also, the activation in test [2] was -0.5% (inactive).

For the compound `Cc1ccc(N(C(=O)c2sc(C)nc2C)C(C(=O)NC(C)(C)C)c2ccncc2)cc1` (configuration not stated), in test [1], the cell count is 32 cells. In test [2], the activation is -0.4% (inactive).

`CCOc1ccc2sc(NS(=O)(=O)c3ccc(N)cc3)nc2c1` displayed a cell count in test [1] of 62 cells. Moreover, the activation in test [2] is 2.8% (inactive).

The compound `Cc1ccc2nc3c(cc(C(=O)NCCc4ccccc4)c(=N)n3CC3CCCO3)c(=O)n2c1` (configuration not stated) yielded a cell count in test [1] of 47 cells. For the same compound, the activation in test [2] is 0.1% (inactive).

In test [1], `O=C(/C=C/c1ccc(Cl)cc1Cl)c1cccnc1` had a cell count of 71 cells. Besides, the activation in test [2] was 29.2% (inactive).

`COc1ccc(N2CCN(S(=O)(=O)c3ccc4c(c3)N(C(C)=O)CCO4)CC2)cc1` gave a cell count in test [1] of 59 cells. The activation in test [2] is 1.4% (inactive).

In test [1], `Cc1ccc2c(c1)C(O)(CC(=O)c1cccc(-n3cccc3)c1)C(=O)N2` (configuration not stated) had a cell count of 57 cells. For the same compound, the activation in test [2] is 1.6% (inactive).

In the case of `CCCCCCCC(=O)NC(Nc1ccccc1OC)C(Cl)(Cl)Cl` (configuration not stated), the cell count in test [1] is 50 cells. The activation in test [2] was 2.7% (inactive).

In the case of `COc1ccc(C)cc1-n1nnnc1SCC(=O)c1cc(C)n(Cc2ccco2)c1C`, in test [1], the cell count is 88 cells. In test [2], the activation is 2.5% (inactive).

For the compound `COc1ccccc1C(=O)Nn1cnnc1`, the cell count in test [1] is 66 cells. The activation in test [2] was -0.3% (inactive).

In test [1], `CCCCCCCCCCOC(=O)Cn1c(COc2ccc(C)cc2)[n+](C)c2ccccc21` registered a cell count of 48 cells. Moreover, the activation in test [2] was 28.5% (inactive).

Regarding `Cc1ccccc1C(=O)Nc1cccc(-c2nnc(SCC(=O)O)n2C)c1`, the cell count in test [1] turned out to be 57 cells. Moreover, the activation in test [2] is 1.7% (inactive).

Compound `COc1cccc(OCc2nnc3n2N=C(c2ccccc2)C(CC(=O)O)S3)c1` (configuration not stated) returned a cell count in test [1] of 51 cells. For the same compound, the activation in test [2] is 0.6% (inactive).

In test [1], `CC(OC(=O)CN1C(=O)COc2ccccc21)C(=O)NCc1ccc(F)cc1` (configuration not stated) yielded a cell count of 51 cells. Besides, the activation in test [2] was 0.8% (inactive).

Consider `Cc1cc(/C=C2/SC(=O)N(CC(=O)OC(C)C)C2=O)c(C)n1C`, for which the cell count in test [1] is 60 cells. Besides, the activation in test [2] was 0.9% (inactive).

On to `CC(C)c1ccccc1OCC(O)CN(CC(O)COc1cccc2ccccc12)C(C)C` (configuration not stated), for which, in test [1], the cell count is 48 cells. The activation in test [2] was 46.1% (active).

For the compound `CCC/C(C)=N\Nc1nc2c(c(=O)n(C)c(=O)n2C)n1C`, in test [1], the cell count came to 58 cells. The activation in test [2] is 0.3% (inactive).

In test [1], `CN(C)S(=O)(=O)N1CCN(c2ccc([N+](=O)[O-])cc2)CC1` returned a cell count of 47 cells. Moreover, the activation in test [2] is 0% (inactive).
